# Experimental data taken from PMC4336329 (PLoS ONE, 2015).
# The campaign covered roughly 310,000 compounds. About 14,000 (4.5%) showed an effect of 50% or more. Effects have a minus sign here. The sample as a whole holds a higher share of strong results than the screen did.
# Biological target: human ether-à-go-go-related gene (hERG) potassium channel (human, UniProt Q12809)
# Test: primary screen, population patch clamp on CHO cells stably expressing hERG; higher = less effect of the substance
# Description: Briefly, Chinese hamster ovary (CHO) cells stably expressing the hERG channel were dislodged from tissue culture flasks and dispensed into PPC plates. […] During the recording, background leak currents were estimated by a 100 ms step to -80 mV from an initial holding potential of -70 mV and subtracted from the subsequent current measurement. The campaign was conducted in two phases using slight differences in recording protocol. In the first phase, the initial voltage pulse used a 100 ms step to -30 mV from a holding potential of -70 mV, a 2 s conditioning step to +25 mV, and a 2 s test step to -30 mV. During the second phase of the screen, the potential during the conditioning step was raised to +45 mV. In both phases of the campaign, a secondary voltage pulse was applied using the same parameters as the second phase initial pulse. The initial and secondary pulses were applied in the absence of compound, and upon application of 1 μM and 10 μM test concentrations. […]
# 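Note: peak tail current of the secondary pulse compared with the same well before compound.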
# human ether-à-go-go-related gene (hERG) potassium channel, sequence (Q12809 whole entry, looked up): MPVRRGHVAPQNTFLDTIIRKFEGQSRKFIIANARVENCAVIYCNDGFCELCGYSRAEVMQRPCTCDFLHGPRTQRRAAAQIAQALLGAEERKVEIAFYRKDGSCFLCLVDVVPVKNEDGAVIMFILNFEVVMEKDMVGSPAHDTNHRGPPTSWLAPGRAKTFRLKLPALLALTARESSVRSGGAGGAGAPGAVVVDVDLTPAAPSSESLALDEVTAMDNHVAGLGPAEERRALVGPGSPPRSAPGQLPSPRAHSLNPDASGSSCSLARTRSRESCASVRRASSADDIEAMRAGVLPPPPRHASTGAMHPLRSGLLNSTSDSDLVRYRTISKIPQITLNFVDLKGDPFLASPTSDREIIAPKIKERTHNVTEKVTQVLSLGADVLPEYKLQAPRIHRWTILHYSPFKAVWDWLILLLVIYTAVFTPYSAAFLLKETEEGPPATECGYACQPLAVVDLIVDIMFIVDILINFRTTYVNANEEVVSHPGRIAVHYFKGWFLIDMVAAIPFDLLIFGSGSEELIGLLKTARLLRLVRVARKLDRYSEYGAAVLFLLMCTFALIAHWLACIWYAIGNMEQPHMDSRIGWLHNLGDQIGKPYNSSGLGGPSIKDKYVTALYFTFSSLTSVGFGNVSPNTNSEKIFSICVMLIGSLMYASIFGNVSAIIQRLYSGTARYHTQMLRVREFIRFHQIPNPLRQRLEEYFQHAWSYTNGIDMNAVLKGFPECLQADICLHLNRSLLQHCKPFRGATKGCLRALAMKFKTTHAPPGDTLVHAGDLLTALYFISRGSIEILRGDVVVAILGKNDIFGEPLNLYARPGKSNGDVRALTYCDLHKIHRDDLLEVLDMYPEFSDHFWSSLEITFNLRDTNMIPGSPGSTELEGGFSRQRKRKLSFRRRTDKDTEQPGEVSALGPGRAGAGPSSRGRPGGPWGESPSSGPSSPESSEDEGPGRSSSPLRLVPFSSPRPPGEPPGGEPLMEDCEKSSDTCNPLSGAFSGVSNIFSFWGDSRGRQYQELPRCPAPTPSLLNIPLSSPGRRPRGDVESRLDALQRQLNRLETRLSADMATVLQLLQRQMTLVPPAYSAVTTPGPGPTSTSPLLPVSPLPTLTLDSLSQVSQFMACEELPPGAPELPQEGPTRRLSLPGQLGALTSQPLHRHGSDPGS
row,Structure (SMILES),"hERG current change (%, negative = inhibition) at 10uM"
1,CCc1nc(OCCN(C)C)c2oc3ccccc3c2n1,-4.1%
2,CSc1ccc(S(=O)(=O)NCC(=O)OCC(=O)NCc2ccco2)cc1[N+](=O)[O-],-61.7%
3,COc1cccc(C(c2nnnn2Cc2ccccc2)N2CCN(C(=O)c3ccco3)CC2)c1OC (centres unmarked),-30.2%
4,CC1(C)c2[nH]c3ccccc3c2C[C@@H]2C(=O)N(Cc3ccccc3Cl)C(=O)N21,15.4%
5,Cc1ccc(CN2CCN(Cc3cn[nH]c3-c3ccccc3)CC2CCO)o1 (centres unmarked),-12.7%
6,COc1ccccc1C(=O)N1CCN(Cc2c[nH]c3ccccc23)CC1.O=C(O)C(=O)O,-19.7%
7,O=C(N/N=C/c1cccc([N+](=O)[O-])c1)C1CC(=O)N(c2ccc(Cl)cc2)C1 (centres unmarked),-82.1%
8,Cc1cc(C)n2c(Br)c(CN3CC4CC(C3)c3cccc(=O)n3C4)nc2n1 (centres unmarked),0.651%
9,CCN(CC)CCn1c(SCC(=O)Nc2cccc(OC)c2)nc2c(sc3ccccc32)c1=O,-69.2%
10,O=C(Cn1c(=O)c(=O)n(Cc2ccccc2)c2ccc(Cl)cc21)Nc1ccc(F)cc1F,21.3%
11,Cl.Clc1ccc(CN2C3=NCCCN3c3ccccc32)c(Cl)c1,-66%
12,CC(C)C(NC(=O)CN(c1cccc(F)c1)S(C)(=O)=O)C(C)C,1.21%
13,CC(=O)c1c(NCCc2ccccc2)nc(=S)n(-c2ccccc2)c1C,7.04%
14,CC1CCC(C(C)C)C(OC(=O)COC(=O)c2cc(O)ccc2N)C1 (centres unmarked),12.9%
15,CCOc1ccc(NC(=O)CSc2ccc(-c3cccnc3)nn2)cc1,-5.55%
16,COc1ccc(C(CNC(=O)c2cccc(S(=O)(=O)NCc3ccccc3)c2)N2CCOCC2)cc1 (centres unmarked),-40%
17,CCOC(=O)/C=C/[C@H]1CCc2cccc(Cl)c2O1,9.23%
18,COc1ccc(NS(=O)(=O)c2cccc(C(=O)N3CCCCCCC3)c2)cc1,-28.9%
19,Cc1ncc(CN2CCCC(C(=O)Nc3ccc(-c4ccco4)cc3)C2)n1C (centres unmarked),-59.6%
20,COc1ccccc1Nc1nnc(SCc2cc(=O)n3ccsc3n2)s1,-8.42%
21,CC(=O)C[C@@H](O)CC(=O)[C@H]1OC(=O)CCCCCCc2ccccc21,-2.65%
22,O=C(O)CCN=CC1=C(O)CC(c2ccccc2)CC1=O (centres unmarked),3.13%

row,Structure (SMILES),"hERG current change (%, negative = inhibition) at 10uM"
1,CCN(CC)C(=O)CC(c1ccc2c(c1)OCO2)c1c(OC)cc(OC)c2c(-c3ccccc3)cc(=O)oc12 (centres unmarked),5.08%
2,c1nc(NC2CCCCC2)c2[nH]cnc2n1,-3.86%
3,COc1ccc(NC(=O)C2CCCN(S(=O)(=O)c3ccc4c(c3)CC(C)N4C(C)=O)C2)cc1 (centres unmarked),24.3%
4,Cc1ccc(S(=O)(=O)N2CCCCC2)cc1NC(=O)CCc1nc2ccccc2c(=O)[nH]1,-24.3%
5,COc1ccc(/C=N/NC(=O)c2cc(-c3ccccc3OC(C)C)nc3ccccc23)cc1CN1CCOCC1,-4.54%
6,Nc1nc2nonc2nc1N,15.3%
7,CC(C)CCNC(=O)C(c1ccncc1)N(Cc1cccs1)C(=O)Cn1nnc(-c2ccc(F)cc2)n1 (centres unmarked),-8.51%
8,COC(=O)C(C)Sc1ccc2nnc(-c3cccc(F)c3)n2n1 (centres unmarked),-58%
9,CN1CCN(CCN2CCn3c2nc2ccccc23)CC1.Cl,-7.38%
10,Cn1cnc(S(=O)(=O)NC2CCN(Cc3c(F)cccc3Cl)CC2)c1,-18.6%
11,CCc1nnc(NC(=O)CN2CCN(c3nc(-c4ccccc4)cs3)CC2)s1,-11.8%
12,CC(C)NC(=O)C1CCN(C2CCN(C(=O)c3cc4c(s3)CCCCC4)CC2)CC1,-51.8%
13,O=C(NC1(Cc2ccccc2)CCN(CCc2cccs2)C1=O)c1ccccc1 (centres unmarked),-1.81%
14,CCC(=O)N1CCCC(C(=O)c2ccc(-c3ccccc3)cc2)C1 (centres unmarked),-19%
15,Cl.OC(CNC1CCCC1)COCCOc1ccc(Br)cc1 (centres unmarked),-27.4%
16,CC(C)CNC(=O)COC(=O)CCC(=O)c1ccc(F)cc1,6.45%
17,COc1cccc(-c2ccc(NC(=O)C3CCCN(CCCn4nc(C)cc4C)C3)cc2)c1 (centres unmarked),-66%
18,O=C(CCCc1ccccc1)Nc1ccnn1C1CCN(Cc2ccccc2F)CC1,-49%
19,Cn1nc(C(C)(C)C)cc1C(=O)NNC(=O)c1ccccc1Cl,14.1%
20,Cc1cc(C(=O)Nc2nccs2)c2cc(F)ccc2n1,7.7%
21,C=CCn1c(COc2cccc3cccnc23)nnc1SCC(=O)O,12.7%
22,COc1ccccc1N1CCN(CC(=O)c2ccc(F)cc2)CC1.Cl,15.7%

row,Structure (SMILES),"hERG current change (%, negative = inhibition) at 10uM"
1,COc1ccc(N(CC(=O)NCCSc2ccccn2)S(=O)(=O)c2ccc(C)cc2)cc1OC,-17.7%
2,CN(C)c1ccc(CNCCC(Cc2ccccc2)c2ccco2)cc1 (centres unmarked),-52.3%
3,Cc1ccc2c(c1)C(c1ccccc1)N(C(=O)CC(C)C)CC(=O)N2 (centres unmarked),-28.5%
4,CCn1cc(C(=O)N2CCN(C3CCCCC3)CC2)c2cc(OC)c(OC)cc2c1=O,-20.6%
5,CN1/C(=C\C=Nc2ccccc2)C(C)(C)c2ccccc21,-72.1%
6,O=S(=O)(c1ccccc1F)N1CCN(CCc2ccccc2)CC1,-5.81%
7,Cc1nn(-c2ccccc2)c(N)c1-c1ccccc1,5.13%
8,O=C(CN1CCN(c2ccc(F)cc2)CC1)Nc1ccccc1,6.74%
9,CCCN1CCN(CCCNC(=O)Cn2nc(-c3ccc(C)cc3)ccc2=O)CC1,-24.6%
10,Cc1ccc(NC(=O)[C@H](Cc2ccccc2)NC(=O)[C@@H]2Cc3ccccc3CN2)c(C)c1,-5.23%
11,CCOc1ccc(NC(=O)COc2ccc(C(=O)N3CCC(C(N)=O)CC3)cc2OC)cc1,9.91%
12,O=C(NC12CC3CC(CC(C3)C1)C2)C12CC3CC(C1)CC(n1cnc(Cl)n1)(C3)C2,2.42%
13,CCOC(=O)c1c(NC(=O)COC(=O)Cc2c[nH]c3ccccc23)sc(C(=O)N(C)C)c1C,-62.5%
14,Cc1ccc(NC(=O)CN(C)Cc2ccc(F)cc2)c([N+](=O)[O-])c1,-17.8%
15,OC(CN1CCOCC1)Cn1c(-c2cccc(Cl)c2)nc2ccccc21 (centres unmarked),-21.3%
16,CS(=O)(=O)N1CCN(c2ccc(NC(=O)COc3ccccc3)cc2)CC1,0.0465%
17,C=C(C)C(C)(C#CCN1CCCC1)OC(C)=O (centres unmarked),-6.48%
18,CCC(C)NCCOCCOc1ccc(Br)cc1.O=C(O)C(=O)O (centres unmarked),-18.1%
19,COc1ccc(C(Sc2ccccc2)c2ccccc2)cc1OC (centres unmarked),7.26%
20,COc1ccccc1NC(=S)NNC(=O)c1ccccc1Br,-70.9%
21,COc1ccccc1N1CCN(c2ccc3ccccc3n2)CC1,-36.5%
22,COc1ccc(/C=N/NC(=O)c2cc(C)n(-c3ccccc3)c2C)cc1OC,-53.2%

row,Structure (SMILES),"hERG current change (%, negative = inhibition) at 10uM"
1,Nc1ncc(CN2CCCC(C(=O)Nc3ccc(-c4ccco4)cc3)C2)cn1 (centres unmarked),-17.8%
2,CN1CCN(c2nc(Nc3ccc(F)cc3)nc(Nc3ccc(F)cc3)n2)CC1,-60.5%
3,Cc1cccc(OCC(O)CN2CCOCC2)c1.Cl (centres unmarked),10.9%
4,O=C(CCCCCN1C(=O)c2ccccc2C1=O)Nc1ccc(S(=O)(=O)N2CCCCC2)cc1,-46.6%
5,C[C@H]1CCCC(=O)CCCCCc2cc(O)cc(O)c2C(=O)O1,-0.0905%
6,O=C(NCc1ccco1)c1cc(-c2ccncc2)nc2ccccc12,-18.5%
7,CN1CCCC(C(O)(c2ccccc2)c2ccccc2)C1 (centres unmarked),16.3%
8,CC(C)C(=O)Nc1ncc(Cc2ccc(Cl)cc2)s1,6.53%
9,Cc1ccc(OCC(O)CNCc2ccccc2)cc1C (centres unmarked),-33.5%
10,CCC1=NN2C(=N)/C(=C\c3cccn3-c3ccc(C)c(C)c3)C(=O)N=C2S1,-6.32%
11,CSc1n[nH]c(NCc2cccs2)n1,8.8%
12,Cc1ccccc1OCC(=O)N1CCC2(CC1)CC(=O)c1ccccc1O2,-57.5%
13,CCC(NC(=O)c1ccccc1NC(=O)c1ccco1)C(=O)NNC(=O)c1ccc(OC)cc1 (centres unmarked),10.3%
14,Cc1ccc(S(=O)(=O)N2CCCC2C(=O)Nc2nc3ccccc3s2)cc1 (centres unmarked),-14.8%
15,COc1cc2cc(Oc3ccc4ccc(=O)oc4c3)c(=O)oc2cc1OC(C)=O,0.234%
16,Cc1nn(-c2cc(N3CCOCC3)ccc2N)c(=O)c2ccccc12,0.574%
17,CCOc1ccc(NC(=O)CN(C)C(=O)c2c(-c3c(F)cccc3Cl)noc2C)cc1OCC,-3.83%
18,CC(C)CCN1C(=O)c2ccc(C(=O)OCC(=O)N(C)C3CCS(=O)(=O)C3)cc2C1=O (centres unmarked),-8.41%
19,CC(=O)N1CCN(C2=NC(=O)/C(=C/c3ccc(OS(=O)(=O)c4ccccc4)cc3)S2)CC1,-69.6%
20,Clc1ccc(-c2nnc(NCc3ccccc3)c3ccccc23)cc1,-13.3%
